According to PubChem BioAssay (NCI):
Compounds without any hit were thinned out: in the full panel of roughly 83,000, 20% have a hit.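 Cell lines were cultured in 96-well plates, exposed to a single compound concentration, and assessed for percent growth 48 hours later.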 A number with no mark means an inactive call. Activity calls are given as the source filed them. How the source made its calls: active means growth percent below 10; inactive means the rest.

Legend:
Experiment in all cases: NCI-60 one-dose screen, 48 h (100 = growth as untreated, 0 = no growth, -100 = all killed)
Conditions in all cases: 10 µM unless noted
[1] = system: SK-MEL-2 melanoma
[2] = system: EKVX NSCLC
[3] = system: SN12C renal
[4] = system: UO-31 renal
[5] = system: TK-10 renal
[6] = system: ACHN renal
[7] = system: CAKI-1 renal
[8] = system: CCRF-CEM leukemia
[9] = system: MOLT-4 leukemia
[10] = system: SR leukemia
[11] = system: RPMI-8226 leukemia
[12] = system: OVCAR-8 ovarian
[13] = system: OVCAR-5 ovarian
[14] = system: OVCAR-4 ovarian
[15] = system: SK-OV-3 ovarian
[16] = system: IGROV1 ovarian
[17] = system: OVCAR-3 ovarian
[18] = system: HS 578T breast
[19] = system: NCI/ADR-RES ovarian

O=S(=O)(NCCCNc1nccc(-c2[nH]c(-c3ccccc3)nc2-c2ccc(F)c(O)c2)n1)c1cccc2ccccc12 gave a growth [1] of 17.1%, a growth [2] of 82% and a growth [3] of 63.2%. For the same molecule, the growth [4] was 75.2%, the growth [5] was 72.5% and the growth [6] was 59.6%. The growth [7] was 77.2%, the growth [8] was 17% and the growth [9] was 31.4%. The growth [10] was 28.6%, the growth [11] was 4.6% (active) and the growth [12] was 54.3%. The growth [13] was 146%, the growth [14] was 81.9% and the growth [15] was 103%. It also gave a growth [16] of 58.3%, a growth [17] of 88.4% and a growth [18] of 40.7%. For the same molecule, the growth [19] was 91.1%.
Work on CCOc1cccc(/C(N)=N/C(N)=N/c2nc3ccccc3s2)c1 yielded a growth [1] of 117%, a growth [2] of 73.3% and a growth [3] of 53.1%. For the same molecule, the growth [4] was 38.4%, the growth [5] was 135% and the growth [6] was 48.7%. It also gave a growth [7] of 62.4%, a growth [8] of 55.8% and a growth [9] of 62.4%. For the same molecule, the growth [10] was 6.28% (active), the growth [11] was 77.3% and the growth [12] was 68.8%. It also gave a growth [13] of 98.8%, a growth [15] of 132% and a growth [16] of 56%. The growth [17] was 104%, the growth [18] was 96.3% and the growth [19] was 49.7%.
Work on N#CC1=C2NCCCNc3oc(nc3C#N)Cc3ccccc3CC(=N1)O2 yielded a growth [1] of 93.9%, a growth [2] of 99.5% and a growth [3] of 105%. The growth [4] was 72.9%, the growth [5] was 106% and the growth [6] was 87.4%. For the same molecule, the growth [7] was 77.3%, the growth [8] was 30.4% and the growth [9] was 84.1%. The growth [10] was 36.6%, the growth [11] was 19.9% and the growth [12] was 97.4%. The growth [13] was 102%, the growth [14] was 94.5% and the growth [16] was 93.4%. It also gave a growth [18] of 92.4% and a growth [19] of 97.8%.
In the case of CC(=O)C1=C(C)NC(NNc2ccccc2)=NC1c1ccc([N+](=O)[O-])cc1 (stereo not given), the growth [1] is reported as 102%, the growth [2] is reported as 80% and the growth [3] is reported as 98.8%. The growth [4] was 73.3%, the growth [5] was 109% and the growth [6] was 76%. For the same molecule, the growth [7] was 43.3%, the growth [8] was 89.7% and the growth [9] was 82.6%. The growth [10] was 62.4%, the growth [11] was 92.4% and the growth [12] was 91.1%. The growth [13] was 95.9%, the growth [14] was 84.3% and the growth [15] was 106%. For the same molecule, the growth [16] was 82.6%, the growth [17] was 99.7% and the growth [18] was 99.6%. For the same molecule, the growth [19] was 91.4%.
With NC1CC2(CCN(c3cnc(C(=O)Nc4cc(F)cc5cccnc45)cn3)CC2)C1 the growth [1] was 101%, the growth [2] was 81.9% and the growth [3] was 72.5%. The growth [4] was 76.1%, the growth [5] was 88% and the growth [6] was 79%. The growth [7] was 79.3%, the growth [8] was 34.7% and the growth [9] was 40.8%. The growth [10] was 3.71% (active), the growth [11] was 61.1% and the growth [12] was 94.6%. It also gave a growth [13] of 85.9%, a growth [14] of 95.2% and a growth [15] of 107%. For the same molecule, the growth [16] was 64.8%, the growth [17] was 85.2% and the growth [18] was 94.2%. The growth [19] was 89.2%.
With C[C@H](Nc1ncnc2ccc(-c3cnc(Cl)c(NS(C)(=O)=O)c3)cc12)c1ccccc1 the growth [1] was -84.9% (active), the growth [2] was -34.3% (active) and the growth [3] was 13.4%. The growth [4] was -63.5% (active), the growth [5] was -82.3% (active) and the growth [6] was 9.8% (active). The growth [7] was -22.4% (active), the growth [8] was 7.38% (active) and the growth [9] was -16.5% (active). For the same molecule, the growth [10] was -20.1% (active), the growth [11] was -7.72% (active) and the growth [12] was -26.3% (active). The growth [13] was -14.9% (active), the growth [14] was 0.576% (active) and the growth [15] was -65.5% (active). For the same molecule, the growth [16] was -28.8% (active), the growth [17] was -65.9% (active) and the growth [18] was -20% (active). The growth [19] was 7.69% (active).
For CC(=O)Nc1nc(C)c(-c2csc(Nc3ccccc3)n2)s1, the growth [1] was 18.8%, the growth [2] was -0.417% (active) and the growth [3] was 24.4%. It also gave a growth [4] of 10.9%, a growth [5] of 31.4% and a growth [6] of 17.2%. The growth [7] was 28.6%, the growth [8] was 27.1% and the growth [9] was 16.6%. The growth [10] was 8.83% (active), the growth [11] was 27.4% and the growth [12] was 52.3%. It also gave a growth [13] of 41.9%, a growth [14] of 54.7% and a growth [15] of 15.3%. For the same molecule, the growth [16] was -9.74% (active), the growth [17] was 37.1% and the growth [18] was -4.87% (active). For the same molecule, the growth [19] was 35.9%.
For COc1cc(C(C)=C(c2ccc(OCCN(C)C)cc2)c2ccc(OCCN(C)C)cc2)ccc1F, the growth [1] was 109%, the growth [2] was 96.1% and the growth [3] was 101%. For the same molecule, the growth [4] was 95.5%, the growth [5] was 97.8% and the growth [6] was 105%. The growth [7] was 101%, the growth [8] was 111% and the growth [9] was 108%. The growth [10] was 99.2%, the growth [11] was 107% and the growth [12] was 104%. For the same molecule, the growth [13] was 103%, the growth [14] was 108% and the growth [15] was 102%. It also gave a growth [16] of 105%, a growth [17] of 109% and a growth [18] of 101%. It also gave a growth [19] of 105%.
O=S(=O)(NCCCNc1nccc(-c2[nH]c(-c3ccccc3)nc2-c2ccc(F)c(O)c2)n1)c1ccccc1 showed a growth [1] of 31.6%, a growth [2] of 102% and a growth [3] of 107%. The growth [4] was 144%, the growth [5] was 154% and the growth [6] was 95.4%. For the same molecule, the growth [7] was 105%, the growth [8] was 47.9% and the growth [9] was 51.3%. For the same molecule, the growth [10] was 51.5%, the growth [11] was 48.9% and the growth [12] was 90.2%. For the same molecule, the growth [13] was 155%, the growth [14] was 118% and the growth [15] was 121%. For the same molecule, the growth [16] was 114%, the growth [17] was 138% and the growth [18] was 116%. For the same molecule, the growth [19] was 108%.
For COc1cc(C(=O)c2cc(C(C)=O)c3cccc(C)n23)cc(OC)c1OC, the growth [1] was -11.8% (active), the growth [2] was 53.6% and the growth [3] was 45.3%. The growth [4] was 45.2%, the growth [5] was 78.6% and the growth [6] was 51.4%. It also gave a growth [7] of 33.5%, a growth [8] of 44.1% and a growth [9] of 38.6%. The growth [10] was 17%, the growth [11] was 51.2% and the growth [12] was 50.8%. For the same molecule, the growth [14] was 74.1%, the growth [15] was 46.6% and the growth [16] was 43.9%. It also gave a growth [18] of 44.2% and a growth [19] of 22.1%.
For O=C(CSc1nnc(-c2ccc(Cl)cc2)n1-c1ccccc1)Nc1ccc(Cl)cc1, the growth [1] was 87.3%, the growth [2] was 49.7% and the growth [3] was 16.3%. The growth [4] was 12%, the growth [5] was -6.39% (active) and the growth [6] was -2.97% (active). It also gave a growth [7] of 50.9%, a growth [8] of 53.9% and a growth [9] of 84.6%. The growth [10] was 18.6%, the growth [11] was 31% and the growth [12] was 31%. The growth [13] was 37.3%, the growth [14] was -55.8% (active) and the growth [15] was 75%. The growth [16] was 23.3%, the growth [17] was 57.5% and the growth [18] was 38.4%. For the same molecule, the growth [19] was 34.7%.
O=C(CSc1nnc(-c2cccs2)n1-c1ccccc1)Nc1ccccc1F was tested, and the growth [1] was 95.8%, the growth [2] was 94.6% and the growth [3] was 99.1%. It also gave a growth [4] of 77.4%, a growth [5] of 110% and a growth [6] of 92.5%. The growth [7] was 55.6%, the growth [8] was 76.9% and the growth [9] was 72%. The growth [10] was 25.3%, the growth [11] was 88.7% and the growth [12] was 95.1%. It also gave a growth [13] of 100%, a growth [14] of 95.1% and a growth [15] of 96.4%. It also gave a growth [16] of 84.9%, a growth [17] of 86.9% and a growth [18] of 91.6%. It also gave a growth [19] of 49.2%.
In the case of CCCCOc1ccc(S(=O)(=O)N2CCN(c3nc(C)cc(N4CCOCC4)n3)CC2)cc1, the growth [1] is reported as -8.8% (active), the growth [2] is reported as 39.9% and the growth [3] is reported as 40.4%. It also gave a growth [4] of 17.4%, a growth [5] of 33.6% and a growth [6] of 15.3%. The growth [7] was 19.8%, the growth [8] was 60.3% and the growth [10] was 42.4%. The growth [11] was 3.95% (active), the growth [12] was 45% and the growth [13] was 50.4%. The growth [14] was 49%, the growth [15] was -11.6% (active) and the growth [16] was 7.73% (active). For the same molecule, the growth [18] was 63.6% and the growth [19] was 25.4%.
Molecule CCCc1[nH]c(-c2cc(N)ccc2Cl)c2c1C(=O)CCCC2 has a growth [1] of 95.5%, a growth [2] of 90.3% and a growth [3] of 92.1%. It also gave a growth [4] of 78.3%, a growth [5] of 107% and a growth [6] of 107%. For the same molecule, the growth [7] was 76.3%, the growth [8] was 96.2% and the growth [9] was 88.6%. It also gave a growth [10] of 85.8%, a growth [11] of 89.7% and a growth [12] of 96.4%. For the same molecule, the growth [13] was 94.7%, the growth [14] was 95.9% and the growth [15] was 103%. It also gave a growth [16] of 91.6%, a growth [18] of 89.9% and a growth [19] of 95.2%.
CCOC(=O)c1cccc(NC2=C(Cl)C(=O)C(C)=C(C)C2=O)c1 was tested, and the growth [1] was 104%, the growth [2] was 74.4% and the growth [3] was 94.8%. For the same molecule, the growth [4] was 96.7%, the growth [5] was 129% and the growth [6] was 106%. The growth [7] was 89.4%, the growth [8] was 13.9% and the growth [9] was 5.67% (active). For the same molecule, the growth [10] was 27.7%, the growth [11] was 26.8% and the growth [12] was 98.8%. For the same molecule, the growth [13] was 105%, the growth [14] was -4.17% (active) and the growth [15] was 107%. It also gave a growth [16] of 32.2%, a growth [17] of 99.8% and a growth [18] of 95.9%. It also gave a growth [19] of 102%.
With CC(O)c1cccc(/C(N)=N/C(N)=N/c2nc3ccccc3s2)c1 (stereo not given) the growth [1] was 107%, the growth [2] was 91.9% and the growth [3] was 86.9%. For the same molecule, the growth [4] was 89.2%, the growth [5] was 133% and the growth [6] was 86.6%. For the same molecule, the growth [7] was 101%, the growth [8] was 84% and the growth [9] was 83.9%. For the same molecule, the growth [10] was 82.3%, the growth [11] was 67.3% and the growth [12] was 97.2%. For the same molecule, the growth [13] was 100%, the growth [15] was 105% and the growth [16] was 92.5%. For the same molecule, the growth [17] was 102%, the growth [18] was 91.9% and the growth [19] was 95.6%.
